Assay results from the supplement of paper PMC7411640.
Where a name gives a salt, the structure may show the parent alone.

system: MDA-MB-468; experiment: phospho-S6 immunofluorescence (DAPI-normalised), per-plate z-score; higher = higher phospho-S6 signal (less pathway suppression); settings: co-treatment: GDC0941 450 nM; 24 h
Method: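 GPCR-targeted compound library (MedChemExpress HY-L006) tested on MDA-MB-468 PTEN-null TNBC cells in 384-well plates at 0.1, 1 or 10 uM, combined with vehicle, GDC0941 450 nM or lapatinib 1 uM, for 24 h. Phospho-S6 (S240/244) immunofluorescence normalised to DAPI and expressed as a per-plate z-score; values are the mean of biological triplicates.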

Going from O=C(COc1ccc(C(=O)c2ccccc2)cc1)NC1CCN(Cc2ccccc2)CC1 [AdipoRon] (compound 10 µM) to CC(C)[C@H](N=C(NS(=O)(=O)c1ccc(Cl)cc1)N1C[C@H](c2ccccc2)C(c2ccc(Cl)cc2)=N1)C(N)=O (compound 10 µM), the “phospho-S6 immunofluorescence (z-score)” value rises from -4.84 to -2.11.

Going from OC[C@H]1O[C@@H](n2cnc3c(N[C@H]4CCC[C@@H]4O)ncnc32)[C@H](O)[C@@H]1O (compound 10 µM) to CCOC(=O)N[C@@H]1CC[C@@H]2[C@@H](C1)C[C@H]1C(=O)O[C@H](C)[C@H]1[C@H]2/C=C/c1ccc(-c2cccc(F)c2)cn1 [Vorapaxar] (compound 10 µM), the “phospho-S6 immunofluorescence (z-score)” value falls from 0.54 to -5.92.

Compared with Cc1c(C(=O)NN2CCCCC2)nn(-c2ccc(Cl)cc2Cl)c1-c1ccc(Cl)cc1 [Rimonabant (Hydrochloride)] (compound 10 µM), CC(C)Cc1ccc([C@@H](C)C(=O)NS(C)(=O)=O)cc1 [Reparixin (L-lysine salt)] (compound 10 µM) is higher in “phospho-S6 immunofluorescence (z-score)” value: -3.49 for the first, -1.6 for the second.

With CC(C)C(=O)OCC(=O)[C@@]12O[C@H](C3CCCCC3)O[C@@H]1C[C@H]1[C@@H]3CCC4=CC(=O)C=C[C@]4(C)[C@H]3[C@@H](O)C[C@@]12C [Ciclesonide] (compound 10 µM) the “phospho-S6 immunofluorescence (z-score)” value was -3.85.

same assay, conditions: co-treatment: lapatinib 1 uM; 24 h

First: Nc1nc(CC(=O)Nc2ccc(CCNC[C@H](O)c3ccccc3)cc2)cs1 [Mirabegron] (compound 10 µM)
Second: CCCCc1ccc(NS(=O)(=O)c2ccc(F)cc2)cc1 (compound 10 µM)
The “phospho-S6 immunofluorescence (z-score)” value of the first is higher: 1.75 for the first, -8.48 for the second.

Going from N#Cc1ccc2[nH]cc(CCCCN3CCN(c4ccc5oc(C(N)=O)cc5c4)CC3)c2c1 [Vilazodone] (compound 10 µM) to CN(C)CCc1c[nH]c2ccc(CS(=O)(=O)N3CCCC3)cc12 [Almotriptan (malate)] (compound 10 µM), the “phospho-S6 immunofluorescence (z-score)” value rises from 0.11 to 0.57.

First: CC(C)(C(=O)O)c1ccc(C(O)CCCN2CCC(C(O)(c3ccccc3)c3ccccc3)CC2)cc1 (centres undefined) [Fexofenadine (hydrochloride)] (compound 10 µM)
Second: O=C(COc1ccc(C(=O)c2ccccc2)cc1)NC1CCN(Cc2ccccc2)CC1 [AdipoRon] (compound 10 µM)
The “phospho-S6 immunofluorescence (z-score)” value of the first is higher: -0.84 for the first, -4.87 for the second.

First: O=C(O[C@@H]1C[C@@H]2C[C@H]3C[C@H](C1)N2CC3=O)c1c[nH]c2ccccc12 [Dolasetron (Mesylate hydrate)] (compound 10 µM)
Second: O=C(CCCN1CC=C(n2c(=O)[nH]c3ccccc32)CC1)c1ccc(F)cc1 [Droperidol] (compound 10 µM)
The “phospho-S6 immunofluorescence (z-score)” value of the first is lower: -0.24 for the first, 0.16 for the second.

Compared with Nc1nc2c(cnn2CCc2ccccc2)c2nc(-c3ccco3)nn12 (compound 10 µM), NC1=NCC2c3ccccc3Cc3ccccc3N12 (centres undefined) [Epinastine] (compound 10 µM) is lower in “phospho-S6 immunofluorescence (z-score)” value: 1.51 for the first, -0.81 for the second.

Compared with COc1ccc2cccc(CCNC(C)=O)c2c1 [Agomelatine] (compound 10 µM), COc1ccc2[nH]cc(CCNC(C)=O)c2c1 [Melatonin] (compound 10 µM) is lower in “phospho-S6 immunofluorescence (z-score)” value: 0.54 for the first, 0.24 for the second.

Going from OC[C@H]1O[C@@H](n2cnc3c(N[C@@H]4CCc5ccccc54)ncnc32)[C@H](O)[C@@H]1O (compound 10 µM) to OC[C@H]1O[C@@H](n2cnc3c(N[C@H]4CCC[C@@H]4O)ncnc32)[C@H](O)[C@@H]1O (compound 10 µM), the “phospho-S6 immunofluorescence (z-score)” value falls from 0.89 to 0.82.

First: Cc1ccc(F)cc1C(=O)Nc1ccc(C(=O)N2Cc3cccn3Cc3ccccc32)c(Cl)c1 [Lixivaptan] (compound 10 µM)
Second: COc1ccc2cc(OCC3(C(=O)O)CN(C(=O)c4ccc(F)cc4)C3)ccc2c1 (compound 10 µM)
The “phospho-S6 immunofluorescence (z-score)” value of the first is lower: -0.79 for the first, 0.61 for the second.

First: CCCCC(C)(O)C/C=C/[C@H]1[C@H](O)CC(=O)[C@@H]1CCCCCCC(=O)OC (mixture of isomers) [Misoprostol] (compound 10 µM)
Second: COc1cc2nc(N(C)CCCNC(=O)C3CCCO3)nc(N)c2cc1OC (centres undefined) [Alfuzosin] (compound 10 µM)
The “phospho-S6 immunofluorescence (z-score)” value of the first is lower: 0.67 for the first, 0.71 for the second.

Compared with COc1ccc(N2CCOCC2)c2sc(NC(=O)N3CCC(C)(O)CC3)nc12 [Tozadenant] (compound 10 µM), COc1cc2c(cc1OC)CN(C(=O)[C@@H](NCc1ccncc1)C(C)(C)C)CC2 (compound 10 µM) is higher in “phospho-S6 immunofluorescence (z-score)” value: 0.77 for the first, 0.87 for the second.

First: CN1CCN(c2cc(-c3ccccc3)nc(N)n2)CC1 (compound 10 µM)
Second: CN1CCc2cc(Cl)c(O)cc2[C@@H](c2ccccc2)C1 (compound 10 µM)
The “phospho-S6 immunofluorescence (z-score)” value of the first is higher: 0.06 for the first, -1.63 for the second.

Compared with CN(C)CC[C@@H](c1ccc(Cl)cc1)c1ccccn1 [Dexchlorpheniramine (maleate)] (compound 10 µM), CC(C)[C@H](N=C(NS(=O)(=O)c1ccc(Cl)cc1)N1C[C@H](c2ccccc2)C(c2ccc(Cl)cc2)=N1)C(N)=O (compound 10 µM) is lower in “phospho-S6 immunofluorescence (z-score)” value: -0.08 for the first, -0.39 for the second.

First: COCCCN1CCC(NC(=O)c2cc(Cl)c(N)c3c2OCC3)CC1 [Prucalopride] (compound 10 µM)
Second: Cc1c(C(=O)NN2CCCCC2)nn(-c2ccc(Cl)cc2Cl)c1-c1ccc(Cl)cc1 [Rimonabant (Hydrochloride)] (compound 10 µM)
The “phospho-S6 immunofluorescence (z-score)” value of the first is higher: 0 for the first, -4.25 for the second.

First: CCCCC1=NC2(CCCC2)C(=O)N1Cc1ccc(-c2ccccc2-c2nnn[nH]2)cc1 [Irbesartan] (compound 10 µM)
Second: Cc1ccc(/C(=C\CN2CCCC2)c2cccc(/C=C/C(=O)O)n2)cc1 [Acrivastine] (compound 10 µM)
The “phospho-S6 immunofluorescence (z-score)” value of the first is lower: 0.13 for the first, 0.6 for the second.

Compared with CC1OC2(CS1)CN1CCC2CC1 (centres undefined) [Cevimeline (hydrochloride hemihydrate)] (compound 10 µM), CC(C)C(=O)OCC(=O)[C@@]12O[C@H](C3CCCCC3)O[C@@H]1C[C@H]1[C@@H]3CCC4=CC(=O)C=C[C@]4(C)[C@H]3[C@@H](O)C[C@@]12C [Ciclesonide] (compound 10 µM) is higher in “phospho-S6 immunofluorescence (z-score)” value: -0.04 for the first, 0 for the second.

Compared with Clc1ccc2c(c1)CCc1cccnc1C2=C1CCNCC1 [Desloratadine] (compound 10 µM), CCC1(c2c[nH]cn2)Cc2ccccc2C1 [Atipamezole (hydrochloride)] (compound 10 µM) is higher in “phospho-S6 immunofluorescence (z-score)” value: -1.96 for the first, 0.37 for the second.

Going from COc1cc(/C=C/C(=O)O)ccc1O [Ferulic acid (sodium)] (compound 10 µM) to CC(C)Cc1ccc([C@@H](C)C(=O)NS(C)(=O)=O)cc1 [Reparixin (L-lysine salt)] (compound 10 µM), the “phospho-S6 immunofluorescence (z-score)” value falls from 0.36 to -1.46.

Compared with O=c1cc(C(Cl)(Cl)Cl)oc2ccc(Cl)cc12 (compound 10 µM), CCOC(=O)N[C@@H]1CC[C@@H]2[C@@H](C1)C[C@H]1C(=O)O[C@H](C)[C@H]1[C@H]2/C=C/c1ccc(-c2cccc(F)c2)cn1 [Vorapaxar] (compound 10 µM) is lower in “phospho-S6 immunofluorescence (z-score)” value: -0.11 for the first, -11.6 for the second.

For C=C[C@@]1(C)CC(=O)[C@]2(O)[C@@]3(C)[C@@H](O)CCC(C)(C)[C@@H]3[C@H](O)[C@H](OC(C)=O)[C@@]2(C)O1 [Forskolin] (compound 10 µM), the “phospho-S6 immunofluorescence (z-score)” value was 2.65.
